Where “and” joins values, the source holds several entries; their conditions need not be identical. Equal entries are not always repeated. Calls of active or inactive are those of the source. Cut-off read from the data, not from the text of the source, unless noted: active = parasite load remaining mostly below about 12% (no sharp cut-off); inactive = mostly above about 10%.
What was measured:
[1] = liver-stage malaria parasite growth inhibition, primary screen, cell-based, HepG2, luciferase luminescence, HepG2 viability (AID 624349);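 note: 100% = mean of DMSO negative control wells on the same plate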; conditions: P. berghei liver stage in HepG2, luciferase luminescence, concentration not given here; parasite load remaining: stronger effect = lower value; viability: measured here: HepG2 viability without parasites
[2] = stimulators of nuclear beta-catenin in C2C12, primary screen, imaging, WNT3A-conditioned medium, mouse C2C12, NPC library (AID 1117326; in the data active = nuclear beta-catenin stimulation mostly above about 4.2%, no sharp cut-off; inactive = mostly below about 10%; note: reference of the scale not given here); conditions: stronger effect = higher value

Compound	parasite load remaining [1]	viability [1]	nuclear beta-catenin stimulation ([2]; at 10 µM)	nuclear beta-catenin stimulation ([2]; stimulation, at 2 µM) [%]
CC(=O)OCC1=C(C(=O)O)N2C(=O)[C@@H](NC(=O)CSc3ccncc3)[C@H]2SC1	79.7% (inactive) and 64.8% (inactive)	79.3% and 105%	-0.8% (inactive)	1.1
CC(=O)Nc1c(I)cc(I)c(C(=O)O)c1I	151% (inactive) and 81.4% (inactive)	82.9% and 215%	-0.1% (inactive)	1.9
NC(N)=N/N=C/c1c(Cl)cccc1Cl	15.7% (inactive) and 61% (inactive) and 36.4% (inactive)	48.5% and 89.8% and 102%	-0.1% (inactive)	-1.1
OCc1ccccc1O	91.8% (inactive) and 36.5% (inactive)	78.7% and 97.3%	0.4% (inactive)	1.3
O=C(O)c1ccccc1C(=O)Nc1ccc(S(=O)(=O)Nc2nccs2)cc1	89% (inactive) and 53.5% (inactive) and 22.8% (inactive)	103% and 81.4% and 87.5%	0.8% (inactive)	0.7
CCCCCCOc1ccccc1C(N)=O	151% (inactive)	88.6%	2.2% (inactive)	-1
CCCc1cc(C(N)=S)ccn1	145% (inactive) and 18.2% (inactive)	83.8% and 63%	0.2% (inactive)	2
Nc1cc(-c2ccncc2)c[nH]c1=O	103% (inactive)	98.5%	0.5% (inactive)	1.7
CN(C)c1ccc2nc3ccc(=[N+](C)C)cc-3sc2c1	0.205% (inactive)	47.9%	3.1% (inactive)	2.2
Cc1cc(C)nc(NS(=O)(=O)c2ccc(N)cc2)n1	78.5% (inactive) and 292% (inactive) and 25.7% (inactive)	96.6% and 70.6% and 93.3%	0.2% (inactive)	0.2
CC1(C)O[C@@H]2C[C@H]3[C@@H]4C[C@H](F)C5=CC(=O)CC[C@]5(C)[C@H]4[C@@H](O)C[C@]3(C)[C@]2(C(=O)CO)O1	156% (inactive)	105%	-1.9% (inactive)	4
CCN1CCCC(OC(=O)C(c2ccccc2)c2ccccc2)C1 (centres undefined)	78.7% (inactive) and 105% (inactive) and 40.1% (inactive)	75.6% and 65.9% and 85.9%	0.6% (inactive)	2.6
O=C(O)c1cn(-c2ccc(F)cc2)c2cc(N3CCNCC3)c(F)cc2c1=O	63.8% (inactive) and 65.5% (inactive) and 24.1% (inactive)	92.7% and 132% and 71%	0.8% (inactive)	2.8
Nc1ncnc2c1ncn2[C@@H]1O[C@H](COP(=O)(O)O)[C@@H](O)[C@H]1O	75.5% (inactive) and 87.1% (inactive)	125% and 81%	2.4% (inactive)	3.8
C[C@]12CC[C@@H]3c4ccc(O)cc4CC[C@H]3[C@@H]1C[C@@H](O)[C@@H]2O	68.5% (inactive) and 32.3% (inactive)	70% and 67.5%	4.3% (inactive)	3
OC[C@H]1O[C@@H](O[C@@H]2[C@@H](CO)O[C@](O)(CO)[C@H]2O)[C@H](O)[C@@H](O)[C@H]1O	106% (inactive) and 22.7% (inactive)	76.4% and 96.6%	2.4% (inactive)	1.6
C=CCSCC1Nc2cc(Cl)c(S(N)(=O)=O)cc2S(=O)(=O)N1 (centres undefined)	134% (inactive) and 105% (inactive) and 42.5% (inactive)	102% and 73.3% and 104%	0.3% (inactive)	0.6
Nc1nc2c(c(=O)[nH]1)N(C=O)C(CNc1ccc(C(=O)N[C@@H](CCC(=O)O)C(=O)O)cc1)CN2 (some centres undefined)	101% (inactive) and 95.5% (inactive) and 64.5% (inactive)	96.6% and 70.1% and 99.2%	1.7% (inactive)	4.1
Cn1c([N+](=O)[O-])cnc1COC(N)=O	74.3% (inactive) and 117% (inactive) and 35.4% (inactive)	101% and 70.6% and 91.7%	0.1% (inactive)	0.6
Nc1c2ccccc2nc2ccccc12	23.3% (inactive) and 22.9% (inactive)	78.7% and 67.3%	21.1% (inactive)	0.1
CC1(C)OC(=O)NC1=O	76.1% (inactive) and 103% (inactive) and 63.9% (inactive)	96.6% and 74.2% and 92.6%	1.7% (inactive)	2.2
CN(Cc1cc(Br)cc(Br)c1N)C1CCCCC1	167% (inactive) and 46% (inactive) and 10.9% (inactive)	89% and 109% and 68%	-0.1% (inactive)	-0.5
CN(C)CCc1c[nH]c2ccc(CS(=O)(=O)N3CCCC3)cc12	135% (inactive)	87.9%	1.7% (inactive)	1.6
Cc1cc2nc3c(=O)[nH]c(=O)nc-3n(C[C@H](O)[C@H](O)[C@H](O)CO)c2cc1C	147% (inactive)	99.8%	4.5% (inactive)	2.2
Cc1cc(C(C)(C)C)c(O)c(C(C)(C)C)c1	72.6% (inactive)	95.9%	1.4% (inactive)	0.1
COc1ccc(CN(CCN(C)C)c2ncccn2)cc1	161% (inactive) and 52.7% (inactive)	86.2% and 91.9%	1.3% (inactive)	2.3

Compound	parasite load remaining [1]	viability [1]	nuclear beta-catenin stimulation ([2]; at 10 µM)	nuclear beta-catenin stimulation ([2]; stimulation, at 2 µM) [%]
Cc1c(N(C)CS(=O)(=O)O)c(=O)n(-c2ccccc2)n1C	109% (inactive) and 141% (inactive) and 63.8% (inactive)	100% and 88.3% and 95.6%	-0.4% (inactive)	0.9
O=C(O)CCCCC1CCSS1 (centres undefined)	165% (inactive)	96.8%	0% (inactive)	-0.2
CC(=O)Nc1ccc(O)cc1	99.6% (inactive) and 108% (inactive) and 46.1% (inactive)	106% and 78.8% and 112%	-0.4% (inactive)	-0.2
CC[N+](C)(C)Cc1ccccc1Br	80.1% (inactive)	101%	-0.9% (inactive)	0.3
NC(=O)c1ccc([N+](=O)[O-])cc1Cl	63.8% (inactive) and 35.2% (inactive)	105% and 84.3%	-0.6% (inactive)	0.9
CC[C@]12CCCN3CCc4c(n(c5ccccc45)C(=O)C1)[C@@H]32	191% (inactive) and 75.4% (inactive)	102% and 73.8%	35.1% (inactive)	6.2
CC(=O)OCC(=O)[C@@]1(O)[C@H](C)C[C@H]2[C@@H]3CCC4=CC(=O)C=C[C@]4(C)[C@@]3(F)[C@@H](O)C[C@@]21C	64% (inactive) and 76.2% (inactive)	116% and 94.5%	-1.1% (inactive)	-2.1
CCCCN(CCCC)CCCOC(=O)c1ccc(N)cc1	67.1% (inactive) and 96% (inactive) and 39.6% (inactive)	98.6% and 79.9% and 102%	0.5% (inactive)	1.7
Cc1cc(CC(=O)O)n(C)c1C(=O)c1ccc(Cl)cc1	103% (inactive) and 101% (inactive) and 54.3% (inactive)	94.3% and 67.7% and 106%	-0.6% (inactive)	1.7
CN(C)/N=N/c1nc[nH]c1C(N)=O	56% (inactive) and 17.1% (inactive)	91.9% and 74%	1.8% (inactive)	-1.7
CC(=O)Nc1ccccc1	92.8% (inactive) and 37.4% (inactive)	71.9% and 93.5%	5.2% (inactive)	1.4
CC1CCC(NC(=O)N(CCCl)N=O)CC1 (centres undefined)	62.2% (inactive) and 25.6% (inactive)	87.1% and 108%	5.9% (inactive)	4.9
COc1ccnc(CS(=O)c2nc3ccc(OC(F)F)cc3[nH]2)c1OC (centres undefined)	154% (inactive) and 46.8% (inactive) and 36.5% (inactive)	91.7% and 94.9% and 116%	-0.4% (inactive)	1.1
O=C(Cn1ccnc1[N+](=O)[O-])NCCO	107% (inactive) and 46.8% (inactive)	103% and 102%	-1.8% (inactive)	0.3
OC(CCN1CCCCC1)(c1ccccc1)c1ccccc1	89.9% (inactive) and 126% (inactive)	98.8% and 84.6%	0.4% (inactive)	2.1
Cc1c(Nc2ncccc2C(=O)O)cccc1C(F)(F)F	99.9% (inactive) and 46.5% (inactive)	95.4% and 105%	4.9% (inactive)	-0.2
CCCCC1C(=O)N(c2ccccc2)N(c2ccc(O)cc2)C1=O (centres undefined)	75.4% (inactive) and 73.9% (inactive) and 45.8% (inactive)	80.4% and 71.7% and 90.8%	66.2% (active)	2.3
CCOC(=O)OC(C)OC(=O)[C@@H]1N2C(=O)[C@@H](NC(=O)[C@H](N)c3ccccc3)[C@H]2SC1(C)C (some centres undefined)	83% (inactive) and 78.3% (inactive)	104% and 79.2%	1.2% (inactive)	2.5
COc1cc(N)c(Cl)cc1C(=O)NC1CCN(Cc2ccccc2)CC1	50.5% (inactive) and 24.1% (inactive) and 67.3% (inactive)	116% and 86.9% and 74.5%	3.1% (inactive)	0.9
C=CCc1ccc(O)c(OC)c1	91.2% (inactive) and 49.1% (inactive)	77.2% and 96.4%	1.1% (inactive)	4.6
S=P(N1CC1)(N1CC1)N1CC1	137% (inactive) and 49.2% (inactive)	91% and 141%	-0.7% (inactive)	-0.3
O=C(O)c1cc(O)c(O)c(O)c1	50.3% (inactive)	100%	1% (inactive)	-0.2
CCN(CC)CCNC(=O)c1cc(Br)c(N)cc1OC	69.3% (inactive) and 155% (inactive)	93.9% and 89.2%	3.8% (inactive)	-1
C[C@@](Cc1ccc(O)c(O)c1)(NN)C(=O)O	47.3% (inactive)	129%	-1.9% (inactive)	-0.3
COc1ncnc(NS(=O)(=O)c2ccc(N)cc2)c1OC	74.2% (inactive) and 31.5% (inactive) and 37.8% (inactive)	68.7% and 97% and 73.5%	4.7% (inactive)	3.5

From PubChem BioAssay
